# Out of some 310,000 compounds screened, about 14,000 (4.5%) showed an effect of 50% or more. Effects have a minus sign here. Shown is part of a subset that was picked to be rich in strong results.
# Biological target: human ether-à-go-go-related gene (hERG) potassium channel (human, UniProt Q12809)
# Test: primary screen, population patch clamp on CHO cells stably expressing hERG; higher = less effect of the substance
# 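Also: peak tail current of the secondary pulse compared with the same well before compound.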
# Chain of human ether-à-go-go-related gene (hERG) potassium channel (Q12809 whole entry, looked up): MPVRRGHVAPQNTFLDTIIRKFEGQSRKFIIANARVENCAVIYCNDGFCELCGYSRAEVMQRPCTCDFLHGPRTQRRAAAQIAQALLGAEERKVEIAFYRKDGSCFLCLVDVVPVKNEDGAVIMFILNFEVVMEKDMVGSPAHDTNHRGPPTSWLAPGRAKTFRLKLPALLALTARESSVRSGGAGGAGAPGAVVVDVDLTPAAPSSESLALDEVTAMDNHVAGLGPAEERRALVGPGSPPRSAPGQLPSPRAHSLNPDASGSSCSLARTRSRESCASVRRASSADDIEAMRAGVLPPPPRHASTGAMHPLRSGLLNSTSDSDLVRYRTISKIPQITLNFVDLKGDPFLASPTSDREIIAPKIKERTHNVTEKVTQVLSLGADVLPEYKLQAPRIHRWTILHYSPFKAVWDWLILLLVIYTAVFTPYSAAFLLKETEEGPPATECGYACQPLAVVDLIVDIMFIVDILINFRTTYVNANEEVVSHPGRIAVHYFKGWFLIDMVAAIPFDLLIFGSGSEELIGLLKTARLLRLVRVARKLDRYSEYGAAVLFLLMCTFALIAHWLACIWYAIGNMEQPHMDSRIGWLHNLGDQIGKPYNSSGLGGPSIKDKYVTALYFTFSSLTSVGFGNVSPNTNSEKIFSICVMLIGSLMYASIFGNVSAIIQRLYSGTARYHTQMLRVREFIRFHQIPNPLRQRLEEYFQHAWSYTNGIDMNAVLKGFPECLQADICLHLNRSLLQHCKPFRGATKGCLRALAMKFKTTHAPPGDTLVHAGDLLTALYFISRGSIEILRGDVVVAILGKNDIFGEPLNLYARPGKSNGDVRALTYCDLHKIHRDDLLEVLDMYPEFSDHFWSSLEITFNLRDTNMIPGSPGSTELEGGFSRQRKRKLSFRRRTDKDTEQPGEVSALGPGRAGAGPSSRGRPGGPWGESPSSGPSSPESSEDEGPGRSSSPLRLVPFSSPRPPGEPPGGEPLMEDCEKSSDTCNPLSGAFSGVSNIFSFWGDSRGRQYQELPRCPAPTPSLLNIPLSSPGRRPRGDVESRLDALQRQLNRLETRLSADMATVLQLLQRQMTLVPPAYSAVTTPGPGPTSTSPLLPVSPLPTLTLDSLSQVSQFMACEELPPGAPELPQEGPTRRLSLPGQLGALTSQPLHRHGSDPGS
row,SMILES,"hERG current change (%, negative = inhibition) at 10uM [%]"
1,COc1ccccc1/C=C(/C#N)C(=O)O,18.5
2,O=C(O)c1cccc(CSc2nc(-c3ccccc3)cc(C(F)(F)F)n2)c1,0.347
3,COc1cc2c(cc1OC)C(COc1ccccc1OC)N(C(=O)c1ccco1)CC2 (stereo not shown),-15.6
4,CCOc1ccccc1C1CC(=O)Nc2cc(OC)c(OC)c(OC)c21 (stereo not shown),19.6
5,O=C(NC1CCCN(C2Cc3ccccc3C2)C1)c1ccc(F)cc1Cl (stereo not shown),-71.1
6,O=C(Cn1cccc1C(=O)c1ccccc1)NCCN1CCCCCC1,-35.3
7,CCOc1ccccc1NC(=O)c1sc2nc(C)nc(N3CCOCC3)c2c1C,-14.4
8,COc1cc(O)c(NC(C)=O)c2nonc12,11.2
9,CCOc1ccccc1C(=O)NCCCN1CCN(CCCNC(=O)c2ccccc2OCC)CC1,-53.3
10,COc1cc(Nc2c3ccccc3nc3ccccc23)cc(OC)c1OC,-63.9
11,COc1ccc(N2CCN(C(=O)c3oc4ccccc4c3NC(=O)Cc3ccc(OC)c(OC)c3)CC2)cc1,-28.7
12,CCN1CCC2(CC1)N=C(c1ccc(F)cc1)C(=S)N2C(=O)c1ccc(C(C)(C)C)cc1,-10.8
13,CCOC(=O)c1c(CN2CCOCC2)n(-c2ccccc2)c2cc(Br)c(O)c(CN(C)C)c12,-42.3
14,CCCN(CC(=O)Nc1ccccc1C)C(=O)/C=C/c1ccc(OCC)c(OC)c1,-46.7
15,CSc1ccc(CN2CCC(Oc3ccc(C(=O)N4CCCC4)cc3)CC2)cc1,-71.1
16,CC(=O)Oc1c(C(=O)c2nnc(C)o2)c(=O)n(Cc2ccccc2)c2ccccc12,1.56
17,COc1ccccc1N1CCN(CC(=O)Nc2cccc(F)c2)CC1,-28.1
18,COc1cccc(C(=O)NNC(=O)c2ccccc2-n2cccc2)c1,34.4
19,O=C(OCC(=O)N1CCOCC1)c1ccc(N2CCOCC2)c([N+](=O)[O-])c1,19.9
20,Cc1cc2ccccc2c(=O)[nH]1,16.5
21,O=C(/C=C/C=C/c1ccc2c(c1)OCO2)N1CCCCC1,-8.23
22,O=C(COc1ncnc2ccccc12)Nc1ccc(Cl)c(S(=O)(=O)N2CCOCC2)c1,-13.5

row,SMILES,"hERG current change (%, negative = inhibition) at 10uM [%]"
1,Cc1cc(/C=C(/C#N)C(=O)Nc2ccc(Cl)cc2)c(C)n1-c1cccnc1,-67.5
2,S=C(Nc1ccccc1Oc1ccccc1)NC1CCCC1,-0.79
3,O=C(Cc1cn(-c2ccccc2)nc1-c1ccccc1)N1CCCCC1,-18.3
4,CCC(C)NC(=O)CSC1=Nc2ccccc2C2=NC(c3ccccc3)C(=O)N12 (stereo not shown),-55.3
5,Cc1c(Cl)cccc1N=C1SCCN1C(=O)CN1C(=O)NC2(CCCC2)C1=O,-16.5
6,COc1ccc(-c2cn3c(C)c(C(=O)N4CCN(c5ccccc5F)CC4)sc3n2)cc1,-29.8
7,Cc1ncoc1C(=O)N1CCCC(C(=O)Nc2cccc(-c3ccc(F)cc3)c2)C1 (stereo not shown),-36.4
8,CN=c1sc2ccccc2n1CC(O)c1ccccc1 (stereo not shown),-21.4
9,O=C(CCCOc1ccccc1)NCCc1ccccc1,-3.36
10,CC(=O)Nc1ccccc1NC(=O)c1ccc(C)cc1C,23.7
11,COc1ccccc1OCCNC(=O)c1ccc2c(c1)CCC2,-5.96
12,O=C(c1cc2ccccc2oc1=O)N(Cc1ccc2c(c1)OCO2)Cc1ccco1,-59.3
13,O=C(CNc1ccc2ccccc2c1)N/N=C/c1ccncc1,-8.31
14,CC1Sc2ccc(S(=O)(=O)N3CCN(c4cccc(Cl)c4)CC3)cc2NC1=O (stereo not shown),9.32
15,CC(Cc1ccccc1)NC(=O)/C=C/c1ccc([N+](=O)[O-])cc1 (stereo not shown),-51.7
16,O=C(NC1CCCCC1)c1ccc(S(=O)(=O)c2ccccc2Cl)c([N+](=O)[O-])c1,1.94
17,CCN(CC)CCNC(=O)c1ccc(NC(=O)c2ccc(F)cc2)cc1,-43.6
18,Cc1ccc(C(=O)c2cc3c(cc2[N+](=O)[O-])OCCO3)cc1,-9.5
19,COC(=O)CSc1nnc(-c2ccco2)n1Cc1ccco1,-26.8
20,CCOC(=O)C1(Cc2cccc(OC)c2)CCN(Cc2cccc3c2OCO3)CC1,-39.4
21,Cc1cccn2c(=O)c3cc(C(=O)NCCc4ccccc4)c(=N)n(Cc4ccco4)c3nc12,-74
22,CCOC(=O)c1ccc(NC(=S)N(CCCN2CCN(CC)CC2)Cc2ccco2)cc1,-76.5

row,SMILES,"hERG current change (%, negative = inhibition) at 10uM [%]"
1,C#CCOC(=O)C[N+](C)(C)CC#Cc1ccccc1.[Cl-],33.3
2,C[C@@]12C(=O)N(c3ccc(C(F)(F)F)cc3)C(=O)N1[C@@H]1c3ccccc3OC[C@@H]1[C@H]2c1ccccc1,20
3,Cc1c(C(=O)N/N=C/c2ccc(N3CCOCC3)cc2)nc2ccccn12,-1.87
4,CC(=O)Nc1sc2c(c1C(c1ccccn1)N1CCN(C)CC1)CCCC2 (stereo not shown),-12.9
5,Cc1c(NC(=O)C2(C)CCCCC2)c(=O)n(-c2ccccc2)n1C,6.22
6,CC(C)(C)NCC(O)COc1cccc2[nH]c(=O)[nH]c12.Cl (stereo not shown),7.11
7,Cc1onc(-c2ccccc2)c1C(=O)OCC(=O)NC(C)c1ccc(Cl)cc1 (stereo not shown),-7.03
8,COc1ccc(OC)c(C(O)c2coc3ccc(O)c(CN4CCOCC4)c23)c1 (stereo not shown),-11.4
9,Cc1cc(C)n2nc3nc(N4CCCC4)nc(-c4ccccc4)c3c2n1,7.37
10,[N-]=[N+]=CC(=O)OC[C@H](N)C(=O)O,10.8
11,CC(C)(C)C(=O)Nc1ccc(C(=O)Nc2cc(NC(=O)c3ccc(NC(=O)C(C)(C)C)cc3)cc(C(=O)O)c2)cc1,6.62
12,O=C1CC(c2ccc(F)cc2)CC2=C1C=Nc1ccccc1N2 (stereo not shown),-72.8
13,CCOC(=O)c1[nH]c2ccc(OC)cc2c1NC(=O)CCN1CCC(C)CC1,-22.8
14,O=S(=O)(NCC(c1cccnc1)N1CCN(Cc2ccccc2)CC1)c1ccc(Cl)cc1 (stereo not shown),-78.3
15,COC(=O)C1=C(C)N(CCC2=CCCCC2)C(=O)C1,1.46
16,Cc1cc(NC(=O)CSc2nc3ccc(Cl)cc3[nH]2)no1,9.82
17,O=C(NCc1ccc(F)cc1)c1cccnc1,9.37
18,CC(=O)NC(=O)COC(=O)c1ccc2ncsc2c1,18.5
19,COc1ccc2c(c1)[nH]c1c(=O)n(/N=C/c3ccc(OC)c(CN4CCCC4)c3)cnc12,-71.1
20,CN1CCC(O)(c2ccccc2)C(C(=O)c2ccccc2)C1 (stereo not shown),-2.34
21,Cc1ccc(Cl)cc1N1CCN(C(=O)C2CCN(S(=O)(=O)c3cccnc3)CC2)CC1,-46
22,CCC(C)(C)NC(=O)CN(Cc1ccc(OC)cc1)C(=O)CCC(=O)Nc1nccs1,-4.32

row,SMILES,"hERG current change (%, negative = inhibition) at 10uM [%]"
1,COc1cccc(N2CCN(C(=O)c3ccc(CS(=O)c4ccc(Cl)cc4)o3)CC2)c1 (stereo not shown),-42
2,O=C(c1ccccc1)c1n[nH]c(-c2ccccc2)cc1=O,30.9
3,Fc1cccc(Cl)c1Cn1ncc2ccccc21,-7.36
4,CCCNC(=S)N1CCN(c2nc(-c3ccc(C)cc3)cs2)CC1,5.6
5,O=C(COC(=O)c1cccnc1Nc1ccccc1F)NC1CC1,-0.164
6,CCc1ccccc1NC(=O)C1CCCN(c2ncnc3onc(-c4ccc(F)cc4)c23)C1 (stereo not shown),11.2
7,CC(C)CNC(=O)c1nn(Cc2ccccc2)c(=O)c2ccccc12,-16
8,CC(C)c1nnc(NC(=O)CC(=O)Nc2ccccc2C(=O)O)s1,4.72
9,O=C(O)C(=O)O.c1ccc(-c2ccccc2OCCCCN2CCCCCC2)cc1,-77.5
10,O=C(CSc1nc(-c2ccccc2)cs1)Nc1cccc([N+](=O)[O-])c1,6.45
11,CCCn1c(CN2CCCCC2C)nc2c1c(=O)n(C)c(=O)n2C (stereo not shown),3.04
12,Cc1c(C(=O)N2CCN(c3ccccn3)CC2)oc2ccccc12,-28
13,O=S(=O)(/C=C/c1ccccc1)N1CCOCC1,7.65
14,Cc1ccc(C(=O)N(C)c2ccc(OCC(=O)N3c4ccc(C)cc4C4CN(C)CCC43)cc2)cc1.Cl (stereo not shown),-25.5
15,CC(=O)Nc1nc(-c2ccc(Cl)cc2)nc(C)c1C(C)=O,-19.8
16,O=C(N/C(=C\c1ccccc1)C(=O)N1CCOCC1)c1cccc(Br)c1,18.8
17,CN(C)S(=O)(=O)N1CCN(CC(=O)Nc2ccc(F)cc2)CC1,-69.7
18,FC(F)(F)c1ccc(N2CCN(c3cc(-c4ccccc4)nc4ncnn34)CC2)nc1,-65.1
19,O=C(c1ccc(N2CCN(C(=O)c3cccc(F)c3)CC2)cc1)c1cccc(F)c1,-12.5
